# Test results as given in PubChem BioAssay (EPA / NIEHS).
# “And” between values parts separate entries of the source, which are not always exact repeats. Equal values may be shown once. A structure can be active in one record and inactive in another. The source made the active and inactive calls. Rule for the calls: active = hit-call score of the fitted dose curve at least 0.9, where 1 is the maximum; inactive = score below 0.9.
# Read-out: Monokine induced gamma interferon (MIG), CXCL9 (gene 4283)
# Assay: BSK_SAg_MIG: BioMAP Diversity Plus: SAg Assay for Monokine induced gamma interferon (MIG) Biomarker Activity (AID 2283092)
# Details: primary human HUVEC with PBMC; actives raise or lower the signal
# In short: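 Measures CXCL9 protein by ELISA in a human vascular primary-cell co-culture (umbilical vein endothelium with PBMC) 24 h after chemical addition. Activity is scored up or down from the DMSO control.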
SMILES,outcome,AC50
CC(C)(C)CC(C)(C)c1ccc(O)c(-n2nc3ccccc3n2)c1,inactive,
OCCC(F)(F)C(F)(F)C(F)(F)C(F)(F)C(F)(F)C(F)(F)C(F)(F)C(F)(F)F,inactive,46.3 µM (active) and 43.8 µM (active)
CCCCC(CC)COC(=O)CCCCC(=O)OCC(CC)CCCC (stereo not drawn),inactive,
CC(C)(C)c1cccc(C(C)(C)C)c1O,inactive,
CCCCCCCCCCCCN1CCCC1=O,,36.8 µM (active)
CC(O)CO (stereo not drawn),inactive,
COc1ccc([N+](=O)[O-])cc1N,inactive,
CC(=O)CC(C)(C)O,inactive,
CCCCCCCCOC(=O)CCCCCCCCC(=O)OCCCCCCCC,inactive,
NCC(F)(F)C(F)(F)C(F)(F)C(F)(F)C(F)(F)C(F)(F)C(F)(F)F,inactive,
c1ccc2cc3c(ccc4ccccc43)cc2c1,inactive,
C[C@@H]1C[C@H]2[C@@H]3CCC4=CC(=O)C=C[C@]4(C)[C@@]3(F)[C@@H](O)C[C@]2(C)[C@@]1(O)C(=O)COP(=O)(O)O,inactive,
Oc1cccc(O)c1,inactive,
c1ccc2c(c1)Cc1ccccc1-2,inactive,
CCN(CC)CCNc1ccc(CNC=O)c2sc3ccc(OC)cc3c(=O)c12,,36.4 µM (active)
CC#C[C@]1(O)CC[C@H]2[C@@H]3CCC4=CC(=O)CCC4=C3[C@@H](c3ccc(N(C)C)cc3)C[C@@]21C,,35.5 µM (active)

SMILES,outcome,AC50
CCC(C)(C)C1CCC(O)CC1 (stereo not drawn),inactive,
Cc1cc(C)c(O)c(C)c1,inactive,
C#C[C@]1(O)CC[C@H]2[C@@H]3CCC4=CC(=O)CC[C@@H]4[C@H]3CC[C@@]21C,inactive,
O=C(OCCOCCOC(=O)c1ccccc1)c1ccccc1,inactive,
CCCCC(CC)COC(=O)CCCCC(=O)OCc1ccccc1 (stereo not drawn),inactive,
O=[N+]([O-])c1ccc(O)cc1,inactive,
C=C(C)C(=O)OCCC(F)(F)C(F)(F)C(F)(F)C(F)(F)C(F)(F)C(F)(F)F,inactive,
NC(=O)N(O)[C@@H]1C=C[C@H](Oc2cccc(Oc3ccc(F)cc3)c2)C1,inactive,
NC(=O)N1C(=O)C(C(=O)c2cc(Cl)cs2)c2cc(F)c(Cl)cc21 (stereo not drawn),inactive,
COC(=O)CCCCC(=O)OC,inactive,
CN(C)C=O,inactive,
O=c1c(-c2ccc(O)cc2)coc2cc(O)ccc12,inactive,
Cc1oc(-c2ccccc2)nc1CCOc1ccc(C[C@H](Nc2ccccc2C(=O)c2ccccc2)C(=O)O)cc1,,38.9 µM (active)
N#C[C@@H]1CC(F)(F)CN1C(=O)CNC1CC2CCC(C1)N2c1ncccn1 (stereo partly drawn),inactive,
OCCC(F)(F)C(F)(F)C(F)(F)C(F)(F)C(F)(F)C(F)(F)F,inactive,53.2 µM (active)
c1ccc2c(c1)ccc1ccccc12,inactive,

# Read-out: not listed separately
# Assay: BSK_SAg_PBMCCytotoxicity: PBMC Cytotoxicity Assessment in the BioMAP Diversity Plus: SAg Assay (AID 2283093);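 note: fitted both ways against DMSO so a hit may be loss or gain of signal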;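 for AC50: PBMC superantigen activated with SEB plus TSST-1 one hour after compound addition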
# Details: primary human HUVEC with PBMC
# In short: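 PBMC viability by Alamar Blue reduction, fluorescence read at 546/580 nm after 6 h dye exposure. Cells were dosed 1 h before SEB plus TSST-1 activation (20 ng/mL final each), then held 90 h; endothelial/PBMC human co-culture.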
SMILES,outcome,AC50
CC(C)(C)CC(C)(C)c1ccc(O)c(-n2nc3ccccc3n2)c1,inactive,
OCCC(F)(F)C(F)(F)C(F)(F)C(F)(F)C(F)(F)C(F)(F)C(F)(F)C(F)(F)F,,23.4 µM (active) and 10 µM (active) and 10.8 µM (active)
CCCCC(CC)COC(=O)CCCCC(=O)OCC(CC)CCCC (stereo not drawn),inactive,
CC(C)(C)c1cccc(C(C)(C)C)c1O,inactive,
CCCCCCCCCCCCN1CCCC1=O,,33 µM (active)
CC(O)CO (stereo not drawn),inactive,
COc1ccc([N+](=O)[O-])cc1N,inactive,
CC(=O)CC(C)(C)O,inactive,
CCCCCCCCOC(=O)CCCCCCCCC(=O)OCCCCCCCC,inactive,
NCC(F)(F)C(F)(F)C(F)(F)C(F)(F)C(F)(F)C(F)(F)C(F)(F)F,inactive,47.2 µM (active)
c1ccc2cc3c(ccc4ccccc43)cc2c1,inactive,
C[C@@H]1C[C@H]2[C@@H]3CCC4=CC(=O)C=C[C@]4(C)[C@@]3(F)[C@@H](O)C[C@]2(C)[C@@]1(O)C(=O)COP(=O)(O)O,inactive,
Oc1cccc(O)c1,inactive,
c1ccc2c(c1)Cc1ccccc1-2,inactive,
CCN(CC)CCNc1ccc(CNC=O)c2sc3ccc(OC)cc3c(=O)c12,,12.9 µM (active)
CC#C[C@]1(O)CC[C@H]2[C@@H]3CCC4=CC(=O)CCC4=C3[C@@H](c3ccc(N(C)C)cc3)C[C@@]21C,inactive,

SMILES,outcome,AC50
CCC(C)(C)C1CCC(O)CC1 (stereo not drawn),inactive,
Cc1cc(C)c(O)c(C)c1,inactive,
C#C[C@]1(O)CC[C@H]2[C@@H]3CCC4=CC(=O)CC[C@@H]4[C@H]3CC[C@@]21C,inactive,
O=C(OCCOCCOC(=O)c1ccccc1)c1ccccc1,inactive,
CCCCC(CC)COC(=O)CCCCC(=O)OCc1ccccc1 (stereo not drawn),inactive,
O=[N+]([O-])c1ccc(O)cc1,inactive,
C=C(C)C(=O)OCCC(F)(F)C(F)(F)C(F)(F)C(F)(F)C(F)(F)C(F)(F)F,inactive,
NC(=O)N(O)[C@@H]1C=C[C@H](Oc2cccc(Oc3ccc(F)cc3)c2)C1,inactive,
NC(=O)N1C(=O)C(C(=O)c2cc(Cl)cs2)c2cc(F)c(Cl)cc21 (stereo not drawn),inactive,
COC(=O)CCCCC(=O)OC,inactive,
CN(C)C=O,inactive,
O=c1c(-c2ccc(O)cc2)coc2cc(O)ccc12,inactive,
Cc1oc(-c2ccccc2)nc1CCOc1ccc(C[C@H](Nc2ccccc2C(=O)c2ccccc2)C(=O)O)cc1,,28.9 µM (active)
N#C[C@@H]1CC(F)(F)CN1C(=O)CNC1CC2CCC(C1)N2c1ncccn1 (stereo partly drawn),,8.08 µM (active)
OCCC(F)(F)C(F)(F)C(F)(F)C(F)(F)C(F)(F)C(F)(F)F,inactive,47.7 µM (active) and 55.7 µM (active)
c1ccc2c(c1)ccc1ccccc12,inactive,
